4-MU autofl: compound fluoresces in the 4-MU spectral region; compound autofluorescence, 340/450 nm, 4-MU equivalents; hits give high values; max dye-equivalent concentration, M; 59,000 compounds, 11% hits; AID 589; in the data active = max dye-equivalent concentration above about 10 nM; inconclusive = mostly about 1.1 nM to 9.6 nM
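Compounds in 100 mM Tris, pH 8.0, sat 15 min at room temperature before fluorescence was read at 340 nm excitation/450 nm emission; a per-plate six-point 4-MU standard curve converted signals to dye-equivalent concentration at each compound concentration.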
AID923: qHTS Assay for Allosteric/Competitive Inhibitors of Caspase-1: Spectroscopic Profiling in AFC Spectral Region; 75,000 compounds, 1.1% hits; AID 923, 2007; Potency, µM (highest dose often 57.5 µM), for the others: top-dose fluorescence increase, most hits filed as activators; compound fluorescence, AFC spectral region (405/520 nm); note: potency is the fitted concentration of half-maximal effect; 0% is about no effect
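Compound autofluorescence profiled at 405 nm ex/520 nm em during kinetic caspase 1 run (50 nM enzyme, 5 uM Ac-WEHD-AFC, HEPES pH 7.5, 10 mM DTT). Titration up to 57 uM; baseline from regression intercept, normalized to AFC standard curve.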
HADH2 inh: HADH2 (human) dehydrogenase inhibition; Potency, µM (series often up to 57.1 µM), inactives show top-dose activity change, negative = inhibition, actives largely listed as inhibitors; 73,000 compounds, 3.4% hits; AID 886; Q99714; recombinant HADH2, NADH fluorescence, beta-hydroxybutyryl-CoA; note: potency is the fitted concentration of half-maximal effect; % is set by controls: 0 for no effect and ±100 for the full control effect; nearly all actives have a fitted effect of over 60% in size
Target sequence (Q99714 whole entry, looked up, one chain of several): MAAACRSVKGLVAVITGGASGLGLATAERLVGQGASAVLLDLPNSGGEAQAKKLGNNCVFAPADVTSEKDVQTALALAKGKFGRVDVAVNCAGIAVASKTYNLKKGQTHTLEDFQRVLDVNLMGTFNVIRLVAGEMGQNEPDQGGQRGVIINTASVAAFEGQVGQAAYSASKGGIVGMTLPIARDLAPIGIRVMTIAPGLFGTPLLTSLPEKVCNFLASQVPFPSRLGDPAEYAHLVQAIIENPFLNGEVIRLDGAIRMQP
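Buffer 100 mM Tris-HCl pH 9.0/0.01% Tween-20; HADH2 20 nM; NAD+ 1 mM; beta-hydroxybutyryl-CoA 90 uM (all final). 15 min cpd preincubation, RT.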
CRE-bla Fsk: CRE-bla signaling modulation under forskolin stimulation; CHO CRE-bla reporter (cAMP response element driving beta-lactamase), forskolin EC10, beta-lactamase ratio; Potency, µM (top dose mostly 38.2 µM), for the others: at the top dose activity change, negative = inhibition, most hits filed as activators; 71,000 compounds, 2.5% hits; active = well fitted activation curve with a large enough effect in the signal ratio, with a control signal flat, not every such curve was filed as active; inconclusive = small, poorly fitted or top-dose-only effect, or effect the other way, or a change in a side signal; the % refers to the signal ratio; note: potency is the fitted concentration of half-maximal effect; % of control where 0% means no effect
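qHTS titration format; CRE-bla CHO reporter; stimulus EC10 NKH 477, a water-soluble forskolin. Read: CCF4 460/530 nm ratio. Potency expressed as AC50 for activators or inhibitors.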
A350 fluor: compound fluoresces in the Alexa 350 spectral region | Compound autofluorescence, 340/450 nm, Alexa 350 dye-equivalents; hits give high values | max dye-equivalent concentration, M | 59,000 compounds, 11% hits | AID 590; in the data active = max dye-equivalent concentration above about 10 nM; inconclusive = mostly about 1.1 nM to 9.6 nM
HSD17B inh: inhibitors of human HSD17B10 dehydrogenase | AID 893 | 75,000 compounds, 7.6% hits | Q99714 | recombinant HSD17B10, NADH fluorescence kinetic | Potency, µM (series often up to 57.1 µM), for inactives: top-dose activity change, negative = inhibition, most hits filed as inhibitors;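 note: the protocol describes HADH2 (HSD17B10) and not the HSD17B4 of the title; potency is the fitted concentration of half-maximal effect; % is set by controls: 0 for no effect and ±100 for the full control effect; nearly all actives have a fitted effect of over 70% in size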
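Activity followed as NADH fluorescence increase (ex 360, em 450 nm) every 30 seconds for 4 min, using final 90 uM beta-hydroxybutyryl CoA and 1 mM NAD+. Recombinant His-tagged enzyme, 20 nM, pH 9.0 Tris buffer, 15 min compound preincubation.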
* = called active by the depositor; i = inactive; ? = inconclusive; · = not tested or not shown; ! = not active in a repeat; [ ] = dose if it differs, or a comment. Only some compounds are listed: those with a hit (about 14% of all), similar ones and a draw of the others. Unless noted, calls come from the whole dose curve; as a rule, active = well fitted curve in the direction sought with a large enough effect; inconclusive = small, poorly fitted or top-dose-only effect, or another doubt; inactive = no such curve, though single readings can be large; an effect the other way counts as inactive or inconclusive.

SMILES	4-MU autofl	AID923	HADH2 inh	CRE-bla Fsk	A350 fluor	HSD17B inh
O=[N+]([O-])c1ccc(C2=Nn3c(nnc3-c3ccc(Cl)cc3)SC2)o1	i	-2%[11.5 µM]	1%[11.4 µM]	9%[7.6 µM]	i	-10%[11.4 µM]
CC1=C(C)NC(=S)SC1	i	0%	7.9µM*	-13%	i	-1%
CC1(C)S[C@@H]2[C@H](C(=O)O)N=C(Cc3ccccc3)N2[C@H]1C(=O)O	i	0%[11.5 µM]	5%[11.4 µM]	-3%[7.6 µM]	i	8%[11.4 µM]
O=C(COC(=O)c1cccc(S(=O)(=O)N2CCN(c3ccccc3)CC2)c1)NCc1ccco1	i	3%	18%	-16%	i	25µM*
Cc1ccccc1NS(=O)(=O)c1ccc2[nH]cc(C(=O)NCCCN3CCOCC3)c(=O)c2c1	i	1%	5%	-9%	?	-79%
S=C(Nc1ccccn1)c1ccccn1	·	-1%	6.3µM*	1%	·	-13%
Cc1[nH]nc(N=CC2=C(O)CC(c3ccco3)CC2=O)c1-c1ccccc1 (stereo unspecified)	3e-08M*	14%	-1%	?	3.2e-08M*	?
CC(=O)N1CCC[C@@]2(CCN(C(c3ccccc3)c3ccccc3)C2)C1	i	-2%	-6%	-5%	i	-5%
CCOC(=O)C1=C(C)Nc2nc(SCC)[nH]c(=O)c2C1c1ccncc1 (stereo unspecified)	?	0%	10%	18%	1.4e-08M*	-1%
COc1ccc(OC)c(C(c2nnnn2CC2CCCO2)N2CCN(C)CC2)c1 (stereo unspecified)	i	0%	5%	-2%	i	10%
COC(=O)C1=C(C)N(Cc2ccccc2)[C@]23O[C@](C(=O)OC)(C(=O)N2C1c1ccccc1)C(C(=O)OC)=C3C(=O)OC (stereo partly specified)	·	-3%[11.5 µM]	10%[11.4 µM]	·	·	6%[11.4 µM]
COC(=O)c1nc(-c2ccccc2)oc1N(C)C	1.3e-07M*	2%	25µM*	?	1.1e-07M*	25µM*
CCCc1cc(=O)n2[nH]c(C)nc2n1	i	3%	2%	-3%	?	0%
COc1ccc(C)cc1NC(=O)CSc1nnc(-c2ccccn2)n1Cc1ccco1	i	-1%	3%	1.6µM*	i	2%
Cc1nc(N2CCN(c3ccccc3)CC2)c2c3c(sc2n1)CCC3	·	2%	-3%	4µM*	·	-3%
COC(=O)[C@@]1(Cc2ccc(F)cc2)[C@H]2c3cc(C(=O)N4CCCC4)n(CCO)c3C[C@H]2CN1C(=O)c1ccccc1	·	-4%	11%	-20%	·	25µM*
CC(=O)c1ccc(C2C=CC(Oc3ccc(F)cc3C)C(CO)O2)cc1 (stereo unspecified)	·	1%[11.5 µM]	13%[11.4 µM]	·	·	-4%[11.4 µM]
CCOc1ccc(NCC2CCOC(C)(C)C2)cc1 (stereo unspecified)	i	0%	2%	3.2µM*	i	-20%
CCCCn1c(NC(C)CC)nc2c1c(=O)[nH]c(=O)n2C (stereo unspecified)	i	0%	?	10µM*	i	4%
COc1cc([C@H]2c3cc4c(cc3[C@@H](O)[C@@H]3COC(=O)[C@H]23)OCO4)cc(OC)c1OC	i	6%[25.7 µM]	1%[25.6 µM]	0.013µM*	?	1%[25.6 µM]
CC(=O)/C(=C\c1ccccc1F)C(=O)c1ccccc1	i	1%[11.5 µM]	-5%[11.4 µM]	0%[7.6 µM]	i	1%[11.4 µM]
COc1ccc2c(c1)C1(Nc3ccccc3-c3nc4ccccc4n31)C(=O)N2 (stereo unspecified)	i	-1%	-2%	?	?	-6%
Cc1nc2c(C(=O)O)cnn2c(C)c1Cc1ccccc1F	?	-1%	-2%	-19%	?	?
COc1ccc(/C=C/C2=CC3(C)CC2(C)C(c2ccc(OC)cc2)CC3=O)cc1 (stereo unspecified)	·	1%[11.5 µM]	5%[11.4 µM]	·	·	3%[11.4 µM]
CC(C)CNc1nc2ncnc(N)c2[nH]1	i	-1%[11.5 µM]	11%[11.4 µM]	-7%[7.6 µM]	i	4%[11.4 µM]
SMILES	4-MU autofl	AID923	HADH2 inh	CRE-bla Fsk	A350 fluor	HSD17B inh
COCC#Cc1ccc(C2NC(C(=O)O)CCC2C)cc1 (stereo unspecified)	·	1%[11.5 µM]	-5%[11.4 µM]	·	·	-3%[11.4 µM]
CCOC(=O)COc1ccc(-c2nnc(-c3ccccc3)o2)cc1	?	2%	155%	-4%	?	102%
FC(F)(F)c1ccccc1-c1nc(NC2CC2)c2ccccc2n1	?	1%	4%	5%	?	?
O=C1OC(=O)[C@@H]2[C@@H]1[C@@H]1CC[C@H]2O1	i	-4%	8%	3.2µM*!	i	6%
COc1cccc(NS(=O)(=O)c2cn(C)c(=O)n(C)c2=O)c1	·	8%	?	6%	·	3.2µM*
CCN(CC)S(=O)(=O)c1ccc2[nH]cc(C(=O)NCCN3CCCCC3C)c(=O)c2c1 (stereo unspecified)	?	-2%	?	13%	1.3e-08M*	32µM*
CC(C)N(C)C	·	4%	3%	9%	·	4%
Cc1ccc(C2CC(=O)c3cnc(N4CCN(c5ccccc5)CC4)nc3C2)cc1 (stereo unspecified)	1.5e-08M*	-2%	25µM*	?	1.8e-08M*	?
COc1ccccc1N1CCN(C/C=C/c2ccc(N(C)C)cc2)CC1	·	-1%	32µM*	-11%	·	32µM*
N#CC1=C2SCN(Cc3ccccc3)CN2C(=O)CC1c1ccc2c(c1)OCO2 (stereo unspecified)	i	6%	2.5µM*	?	?	?
COC(=O)NC(c1ccco1)[C@]1(C(C)=O)CCCC1=O (stereo partly specified)	·	2%[11.5 µM]	-9%[11.4 µM]	·	·	-1%[11.4 µM]
COc1cc(C2c3cc4c(cc3C(O)[C@H]3COC(=O)C23)OCO4)cc(OC)c1OC (stereo partly specified)	·	-1%	·	·	·	-1%
COC(=O)c1ccccc1NC(=O)n1cc(C)cn1	8.1e-08M*	2%	?	-4%	9.2e-08M*	32µM*
Cc1c(C(=O)NCC2CCCO2)oc2ccc3c(c12)C(=O)CC(C)(C)O3 (stereo unspecified)	·	2%	20µM*	·	·	?
CCCCn1c(CN(Cc2ccccc2)Cc2ccccc2)nc2c1c(=O)n(C)c(=O)n2C	i	0%	-1%	?	i	6%
COc1ccc(OC)c(NC(=O)CSc2nnc(-c3ccco3)n2-c2ccc(C(=O)O)cc2)c1	?	·	·	·	1.5e-08M*	·
COc1cccc(C(=O)NCC(=O)N2CCC(C)CC2)c1	?	0%	3%	-2%	1.1e-08M*	-1%
O=C(O)/C(=C\c1ccccc1)Cc1ccccc1	i	-3%[11.5 µM]	11%[11.4 µM]	1%[7.6 µM]	i	-2%[11.4 µM]
O=C(Cc1ccc(Cl)cc1)Nc1ccc2oc(-c3ccncc3)nc2c1	2.5e-07M*	0%	?	11%	4.6e-07M*	32µM*
Cc1oc2c(CN3CCOCC3)c(O)ccc2c(=O)c1-c1ccc(Br)cc1	2e-07M*	1%	-77%	9%	2.5e-07M*	?
C[C@@H](CNC(N)=O)NC(N)=O	i	1%[11.5 µM]	-3%[11.4 µM]	0%[7.6 µM]	i	8%[11.4 µM]

From PubChem
